Source: PubChem BioAssay (NCATS)
Results filed as inconclusive are left out. Activity calls are given as the source filed them. Unless noted, the call rests on the fitted dose curve; in most records, active means well fitted curve in either direction with a large enough effect (not every such curve was filed as active); inconclusive means small, poorly fitted or top-dose-only effect, or another doubt; inactive means flat fitted curve, though single readings scatter.

Tests used:
[1] = target: Lysosomal acid glucosylceramidase (Homo sapiens) (UniProt P04062); experiment: Glucocerebrosidase-p2 (AID 348; in the data active means potency below about 10 µM; further: potency means the concentration at half of the fitted maximal effect); conditions: purified GBA, blue fluorogenic substrate, 40 min
Summary of the method: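 Compounds titrated from 0.6 nM upwards against 0.2 nM enzyme in pH 5.9 citric acid/KH2PO4, taurocholate, tween-20; blue fluorogenic substrate 80 uM, 40 min room temperature, stopped and read Ex 365/Em 440 for AC50.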

[2] = target: Cytochrome P450 1A2 (Homo sapiens) (UniProt P05177); experiment: p450-cyp1a2 (AID 410; calls by dose curve; further: potency means the concentration at half of the fitted maximal effect;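 on activity change, negative = inhibition: -100% = full effect of reference inhibitor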); conditions: recombinant CYP1A2, luciferin-ME demethylation, luminescence; series mostly up to 11.4 µM
Summary of the method: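 20nM CYP1A2 with 100uM Luciferin-ME (at Km) in 100mM KPO4; compound preincubated 10 min, NADPH regeneration added, 60 min at room temperature. Luciferin quantified by luminescence after detection reagent; normalized to 57 uM furafylline.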

[3] = target: Glucocorticoid receptor (Homo sapiens) (UniProt P04150); experiment: GR-GFP Redistribution (AID 450;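 active means compounds whose dose series gives a full or clear partial fitted curve of increased nuclear translocation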; further: potency means the concentration at half of the fitted maximal effect); conditions: U2OS GR-GFP nuclear translocation, laser cytometry, 2 h
[4] = target: Glucocorticoid receptor (Homo sapiens) (UniProt P04150); experiment: GR-EFC Redistribution (AID 451; calls by dose curve; further: potency means the concentration at half of the fitted maximal effect); conditions: CHO-K1 GR-EFC translocation, beta-gal luminescence, 2 h
Summary of the method: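 CHO-K1 cells expressing nuclear EA and GR-ED fragments of b-gal; compounds titrated up to 46 uM final, 2 h at 37 C. GR nuclear translocation read as complemented b-gal luminescence after 1 h RT detection.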

[5] = target: Mitogen-activated protein kinase 10 (Mus musculus) (UniProt Q61831); experiment: JNK3 AlphaScreen Assay (AID 530); conditions: JNK3 lysate, c-Jun phosphorylation; series mostly up to 11.4 µM;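 further: kinase came from lysate of stimulated human HepG2 cells; signal reports phosphorylation of biotinylated GST-cJun 1-79 at Ser73 with 10 µM ATP; on the % scale 0 is the no-effect control and ±100 the full control effect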
Summary of the method: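 Pre-activated (IL-1β/TNFα) JNK3 in HepG2 lysates phosphorylates biotin-GST-cJun(1-79), 10 uM ATP; anti-phospho-cJun(Ser73) AlphaScreen read at room temperature, pH 7.6 Tris buffer. Compounds pre-incubated 15 min as titrations.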

[6] = target: 3',5'-cyclic-AMP phosphodiesterase 4B (Homo sapiens) (UniProt Q07343); experiment: qHTS Assay for Inhibitors of PDE-IV (AID 607; active means well fitted activation curve with a large enough effect in the main read-out, with a control signal flat, not every such curve was filed as active; further: % of control where 0% means no effect); conditions: HEK293 ACTOne CNG channel cells, membrane potential fluorescence; series mostly up to 22.9 µM
Summary of the method: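 HEK293 ACTOne cells with CNG channel (1000/well), endogenous PDE4; membrane potential dye, compounds up to 22.9 uM final. Fluorescence Ex 535/Em 590; RO 20-1724 (100 uM final) as reference.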

[7] = target: Cytochrome P450 3A4 (Homo sapiens) (UniProt P08684); experiment: qHTS Assay for Inhibitors and Substrates of Cytochrome P450 3A4 (AID 884; active means well fitted curve in the direction sought with a large enough effect; an effect the other way counts as inactive or inconclusive; further: nearly all actives have a fitted effect of over 50% in size; further: potency means the concentration at half of the fitted maximal effect; on activity change, negative = inhibition: on the % scale 0 is the no-effect control and ±100 the full control effect); conditions: recombinant CYP3A4, Luciferin-PPXE luminescence; series mostly up to 57.1 µM
Summary of the method: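 20 nM human CYP3A4 with 25 uM Luciferin-PPXE (at KM) in 200 mM KPO4, preincubated 10 min with compound; NADPH regeneration started a 60 min RT reaction. Luciferin detected by luminescence, normalized to 57 uM ketoconazole as full inhibition.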

[8] = qHTS Assay for Identification of Small Molecule Agonists for Hypoxia Response Element Signaling Pathway (AID 914; active means well fitted activation curve with a large enough effect in the signal ratio, with a control signal flat, not every such curve was filed as active; the % refers to the signal ratio; further: potency means the concentration at half of the fitted maximal effect); conditions: ME-180 HRE-bla reporter, beta-lactamase ratio, CoCl2, 17 h; activation: stronger effect = higher value
Summary of the method: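 qHTS titration; ME-180 HRE-bla cells; EC50 CoCl2 co-treatment, 17 h at 37 degrees Celsius; CCF4 dye, ex 405nm, em 460nm and 530nm; %Activity from ratio; AC50.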

[9] = Stat Signaling Pathway (AID 446); conditions: ME-180 SIE beta-lactamase reporter, IL-6 stimulated, 5 h; at 7.69 µM (top of the series) unless noted;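 further: ME-180 cervical cancer cells given 40 pM IL-6 alongside compound; SIE-controlled beta-lactamase reporter measured as 460/530 nm FRET emission ratio; on the % scale 0 is the no-effect control and ±100 the full control effect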
Summary of the method: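 ME-180 cells carrying a SIE-driven beta-lactamase reporter are stimulated with 40 pM IL-6 for 5 h at 37C in the presence of compound. The 460/530 nm FRET substrate ratio is read after 2.5 h at RT. Data are normalised to 300 pM IL-6 and to 125 nM JAK inhibitor controls.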

[10] = target: Cytochrome P450 3A4 (Homo sapiens) (UniProt P08684); experiment: qHTS Assay for Activators of Cytochrome P450 3A4 (AID 885; active means well fitted curve in the direction sought with a large enough effect; an effect the other way counts as inactive or inconclusive; further: nearly all actives have a fitted effect of over 65% in size); conditions: recombinant CYP3A4, Luciferin-PPXE luminescence, 60 min; series mostly up to 11.4 µM
Summary of the method: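 Human CYP3A4 (20 nM) with Luciferin-PPXE at 25 uM (its KM) in 200 mM KPO4; 10 min compound preincubation, then NADPH regeneration and 60 min reaction at RT. Luciferin read by luminescence; normalized to 57 uM ketoconazole full inhibition.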

[11] = target: Cytochrome P450 2C19 (Homo sapiens) (UniProt P33261); experiment: qHTS Assay for Inhibitors and Substrates of Cytochrome P450 2C19 (AID 899; active means well fitted curve in the direction sought with a large enough effect; an effect the other way counts as inactive or inconclusive; further: nearly all actives have a fitted effect of over 60% in size; further: potency means the concentration at half of the fitted maximal effect); conditions: recombinant CYP2C19, luciferin-H EGE luminescence; series mostly up to 11.4 µM
Summary of the method: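 Luminescent read-out of luciferin formed from Luciferin-H EGE (10uM, equal to KM). Enzyme 5nM in 50mM KPO4; compound added, 10 min at 37C, then NADPH regenerating system for 60 min at 37C. Full inhibition defined by 57uM ketoconazole.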

[12] = target: Cytochrome P450 2C9 (Homo sapiens) (UniProt P11712); experiment: qHTS Assay for Inhibitors and Substrates of Cytochrome P450 2C9 (AID 883; active means well fitted curve in the direction sought with a large enough effect; an effect the other way counts as inactive or inconclusive; further: on the % scale 0 is the no-effect control and ±100 the full control effect; nearly all actives have a fitted effect of over 60% in size); conditions: recombinant CYP2C9, luciferin-H luminescence, 60 min; series mostly up to 11.4 µM
Summary of the method: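 10nM CYP2C9 + 100uM Luciferin-H (=KM), 25mM KPO4; cpd 10 min 37C; NADPH regen, 60 min 37C; stop/detect with P450 Glo-Buffer 20 min; luminescence. Norm. to 57uM sulphaphenazole as full inhibition.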

[13] = NFAT Signaling Pathway (AID 444); conditions: Jurkat NFAT-bla M1, carbachol, beta-lactamase ratio, 5 h; at 7.69 µM (top of the series) unless noted;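 further: carbachol stimulus at about its EC50 of 1 µM final; on the % scale 0 is the no-effect control and ±100 the full control effect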
Summary of the method: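 Jurkat cells with NFAT-driven β-lactamase reporter and co-expressed M1 receptor, stimulated with carbachol (final 1 uM, ~EC50), compound titration, 5 h at 37 °C. CCF4 loaded 1 h at RT; 460/530 nm ratio gave %activity and AC50.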

Sequence of Cytochrome P450 3A4 (Homo sapiens) (P08684 whole entry, looked up): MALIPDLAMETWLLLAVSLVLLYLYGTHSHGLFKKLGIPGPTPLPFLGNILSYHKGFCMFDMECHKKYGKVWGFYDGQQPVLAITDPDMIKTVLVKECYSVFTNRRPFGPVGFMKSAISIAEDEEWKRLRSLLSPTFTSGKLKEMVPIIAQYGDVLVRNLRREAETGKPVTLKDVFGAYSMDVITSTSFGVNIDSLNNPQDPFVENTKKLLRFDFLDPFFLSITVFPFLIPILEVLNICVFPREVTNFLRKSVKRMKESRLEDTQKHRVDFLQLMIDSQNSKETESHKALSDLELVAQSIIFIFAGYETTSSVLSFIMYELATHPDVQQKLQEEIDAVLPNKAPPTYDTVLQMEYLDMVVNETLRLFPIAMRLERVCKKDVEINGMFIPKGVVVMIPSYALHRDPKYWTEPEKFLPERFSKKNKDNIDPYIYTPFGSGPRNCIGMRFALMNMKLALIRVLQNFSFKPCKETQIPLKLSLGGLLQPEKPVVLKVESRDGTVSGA
Sequence of 3',5'-cyclic-AMP phosphodiesterase 4B (Homo sapiens) (Q07343 whole entry, looked up): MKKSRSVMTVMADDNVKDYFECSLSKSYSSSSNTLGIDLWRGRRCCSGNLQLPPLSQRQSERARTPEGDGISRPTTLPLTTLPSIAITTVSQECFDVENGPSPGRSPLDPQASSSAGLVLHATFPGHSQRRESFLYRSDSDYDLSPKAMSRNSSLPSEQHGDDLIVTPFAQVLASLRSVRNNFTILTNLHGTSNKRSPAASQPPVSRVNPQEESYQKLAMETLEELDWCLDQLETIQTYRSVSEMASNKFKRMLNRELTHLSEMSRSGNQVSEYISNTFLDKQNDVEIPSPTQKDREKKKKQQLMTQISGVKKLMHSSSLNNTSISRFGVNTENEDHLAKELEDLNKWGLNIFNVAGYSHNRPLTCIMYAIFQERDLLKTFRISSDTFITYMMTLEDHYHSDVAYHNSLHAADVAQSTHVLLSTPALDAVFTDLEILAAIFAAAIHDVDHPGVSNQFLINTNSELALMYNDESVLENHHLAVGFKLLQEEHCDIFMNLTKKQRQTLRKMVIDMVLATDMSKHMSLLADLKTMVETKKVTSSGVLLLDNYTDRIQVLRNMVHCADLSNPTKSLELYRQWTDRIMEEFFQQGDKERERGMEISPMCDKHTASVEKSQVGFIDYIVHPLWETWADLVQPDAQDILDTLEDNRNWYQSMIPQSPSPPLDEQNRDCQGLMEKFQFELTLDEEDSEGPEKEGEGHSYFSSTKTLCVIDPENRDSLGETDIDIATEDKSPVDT
Sequence of Cytochrome P450 1A2 (Homo sapiens) (P05177 whole entry, looked up): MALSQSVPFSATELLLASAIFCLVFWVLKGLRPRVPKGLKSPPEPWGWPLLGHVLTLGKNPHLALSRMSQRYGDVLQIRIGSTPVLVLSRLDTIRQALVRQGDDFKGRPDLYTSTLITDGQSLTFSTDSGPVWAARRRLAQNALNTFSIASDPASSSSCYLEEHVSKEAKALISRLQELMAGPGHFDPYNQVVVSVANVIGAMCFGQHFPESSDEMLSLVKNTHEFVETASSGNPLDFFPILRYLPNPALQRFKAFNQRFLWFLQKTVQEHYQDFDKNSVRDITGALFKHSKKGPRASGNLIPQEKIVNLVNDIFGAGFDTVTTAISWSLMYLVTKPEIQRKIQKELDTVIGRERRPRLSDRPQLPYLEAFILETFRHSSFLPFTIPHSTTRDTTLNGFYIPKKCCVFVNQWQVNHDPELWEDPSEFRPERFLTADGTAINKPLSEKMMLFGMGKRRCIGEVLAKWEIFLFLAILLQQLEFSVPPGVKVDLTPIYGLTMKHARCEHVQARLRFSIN
Sequence of Glucocorticoid receptor (Homo sapiens) (P04150 whole entry, looked up, the tested form may be a part): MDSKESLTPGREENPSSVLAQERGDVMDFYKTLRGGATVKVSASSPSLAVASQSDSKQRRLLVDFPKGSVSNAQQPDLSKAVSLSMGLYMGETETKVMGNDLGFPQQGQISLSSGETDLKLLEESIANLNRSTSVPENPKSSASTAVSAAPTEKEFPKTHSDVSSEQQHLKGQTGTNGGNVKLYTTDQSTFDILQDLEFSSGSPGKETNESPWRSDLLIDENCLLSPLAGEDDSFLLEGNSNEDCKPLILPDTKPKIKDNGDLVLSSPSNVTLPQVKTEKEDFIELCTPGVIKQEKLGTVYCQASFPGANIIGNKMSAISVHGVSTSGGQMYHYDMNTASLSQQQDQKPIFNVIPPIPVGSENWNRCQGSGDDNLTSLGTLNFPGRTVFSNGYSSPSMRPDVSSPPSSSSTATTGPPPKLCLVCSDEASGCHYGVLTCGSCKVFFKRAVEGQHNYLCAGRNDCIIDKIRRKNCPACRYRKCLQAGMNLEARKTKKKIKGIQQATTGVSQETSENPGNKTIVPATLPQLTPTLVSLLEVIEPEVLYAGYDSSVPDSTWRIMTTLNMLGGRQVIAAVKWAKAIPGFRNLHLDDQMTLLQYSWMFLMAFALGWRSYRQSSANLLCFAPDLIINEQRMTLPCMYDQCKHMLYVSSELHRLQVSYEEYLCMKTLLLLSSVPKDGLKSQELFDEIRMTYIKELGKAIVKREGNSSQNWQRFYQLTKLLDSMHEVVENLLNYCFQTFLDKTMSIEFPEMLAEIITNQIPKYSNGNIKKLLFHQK
Sequence of Lysosomal acid glucosylceramidase (Homo sapiens) (P04062 whole entry, looked up): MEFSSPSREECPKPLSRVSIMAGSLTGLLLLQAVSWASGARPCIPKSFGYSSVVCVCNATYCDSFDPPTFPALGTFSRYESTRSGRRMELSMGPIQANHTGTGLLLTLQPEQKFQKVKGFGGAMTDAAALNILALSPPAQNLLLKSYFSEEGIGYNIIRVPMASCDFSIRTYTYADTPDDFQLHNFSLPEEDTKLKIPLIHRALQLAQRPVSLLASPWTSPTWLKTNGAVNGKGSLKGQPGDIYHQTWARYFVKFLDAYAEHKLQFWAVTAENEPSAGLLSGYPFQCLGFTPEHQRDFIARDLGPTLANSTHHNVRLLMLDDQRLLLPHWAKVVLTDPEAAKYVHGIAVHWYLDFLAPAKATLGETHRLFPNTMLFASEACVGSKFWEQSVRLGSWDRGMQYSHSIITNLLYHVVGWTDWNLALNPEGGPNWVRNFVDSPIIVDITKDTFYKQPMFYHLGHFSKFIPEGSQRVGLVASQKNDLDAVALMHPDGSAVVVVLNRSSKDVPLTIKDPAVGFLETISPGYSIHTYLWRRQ
Sequence of Cytochrome P450 2C19 (Homo sapiens) (P33261 whole entry, looked up): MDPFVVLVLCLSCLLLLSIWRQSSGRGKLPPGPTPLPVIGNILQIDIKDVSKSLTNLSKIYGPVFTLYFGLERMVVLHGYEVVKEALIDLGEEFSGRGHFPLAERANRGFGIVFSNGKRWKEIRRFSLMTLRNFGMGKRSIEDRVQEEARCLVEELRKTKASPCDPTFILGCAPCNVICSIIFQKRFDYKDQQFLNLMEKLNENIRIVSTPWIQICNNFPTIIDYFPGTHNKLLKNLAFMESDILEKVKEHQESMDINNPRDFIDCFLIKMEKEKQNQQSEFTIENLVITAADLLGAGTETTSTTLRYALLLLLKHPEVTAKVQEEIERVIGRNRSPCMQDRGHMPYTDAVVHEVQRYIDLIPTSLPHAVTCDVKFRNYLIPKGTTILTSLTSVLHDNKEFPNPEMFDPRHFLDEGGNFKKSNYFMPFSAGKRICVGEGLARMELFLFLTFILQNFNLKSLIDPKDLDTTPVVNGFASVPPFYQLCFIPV
Sequence of Cytochrome P450 2C9 (Homo sapiens) (P11712 whole entry, looked up): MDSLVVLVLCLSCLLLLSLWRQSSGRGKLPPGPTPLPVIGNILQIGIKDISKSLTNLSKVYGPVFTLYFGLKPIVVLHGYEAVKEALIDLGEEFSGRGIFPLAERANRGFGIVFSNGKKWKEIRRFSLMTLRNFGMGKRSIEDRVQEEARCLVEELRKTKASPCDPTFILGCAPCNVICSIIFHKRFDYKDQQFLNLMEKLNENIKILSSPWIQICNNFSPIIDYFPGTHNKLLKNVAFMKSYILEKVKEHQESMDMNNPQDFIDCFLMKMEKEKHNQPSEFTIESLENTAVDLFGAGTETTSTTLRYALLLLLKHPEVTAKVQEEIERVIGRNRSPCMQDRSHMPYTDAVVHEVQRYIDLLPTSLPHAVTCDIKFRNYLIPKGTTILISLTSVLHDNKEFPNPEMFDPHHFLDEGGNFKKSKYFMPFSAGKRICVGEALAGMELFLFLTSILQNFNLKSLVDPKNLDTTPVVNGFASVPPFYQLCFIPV

CN1CCN(c2ncc3nc(-c4ccc(Cl)cc4)c(=O)n(C4CC4)c3n2)CC1
active: Potency [2] 15.8 µM | Potency [8] 3.16 µM
inactive: Potency [1] > 11.4 µM | Potency [3] > 9.22 µM | Potency [4] > 46 µM | Potency [5] | Potency [6] | Potency [7]

O=C1C(Cl)=C(Sc2nnc3c4ccccc4c4ccccc4c3n2)C(=O)c2ccccc21
inactive: Potency [1] > 11.4 µM | activity, negative = inhibition [9] -24.6% | Potency [3] > 46 µM | Potency [4] > 9.22 µM | Potency [5] | Potency [6] | Potency [10]
active: Potency [2] 0.398 µM | Potency [11] 1.58 µM

O=C1c2ccccc2C(O)(O)[C@@]1(O)[C@]1(O)C(=O)c2ccccc2C1(O)O
inactive: Potency [1] > 11.4 µM | activity change, negative = inhibition [2] -7.5% [at 2.29 µM] | Potency [3] > 46 µM | Potency [4] > 9.22 µM | Potency [5] | Potency [6] | Potency [12] | Potency [11]

CC(CO)(CO)N=Cc1cc(I)cc(I)c1O
inactive: Potency [1] > 11.4 µM | activity, negative = inhibition [9] -24.6% | Potency [3] > 46 µM | Potency [4] > 9.22 µM | Potency [5] | Potency [6]

Cc1cccc(Cl)c1NC[C@H](O)CN1CCN(C)CC1
inactive: Potency [1] > 11.4 µM | activity change, negative = inhibition [13] -10.1% | activity, negative = inhibition [9] 6.35% | Potency [3] > 46 µM | Potency [4] > 9.22 µM | Potency [5] | Potency [6]

O=S(=O)(c1cnccc1N1CCN(CCO)CC1)N1CCCC1
inactive: Potency [1] > 11.4 µM | activity change, negative = inhibition [13] 4.17% | activity, negative = inhibition [9] 8.84% | Potency [3] > 46 µM | Potency [4] > 9.22 µM | Potency [5] | Potency [6] | Potency [10]
active: Potency [7] 3.98 µM

CN(C)Cc1cc(C(C)(C)C)cc(CN(C)C)c1O
inactive: Potency [1] > 11.4 µM | activity change, negative = inhibition [13] 3.21% | activity, negative = inhibition [9] -1.5% | Potency [3] > 46 µM | Potency [4] > 9.22 µM | Potency [5] | Potency [6]
